Experimental data from PubChem BioAssay (EPA / NIEHS).
Where a structure was tested more than once in an assay, its records may differ in their call. Active and inactive are the calls of the source. The calls were made as follows: active = hit-call score of the fitted dose curve at least 0.9, where 1 is the maximum; inactive = score below 0.9.

How the values were obtained:
[1] = read-out: TIMP metallopeptidase inhibitor 1 (TIMP1), TIMP1 (gene 7076); assay: BSK_MyoF_TIMP1: BioMAP Diversity Plus: MyoF Assay for TIMP metallopeptidase inhibitor 1 (TIMP1) Biomarker Activity (AID 2284269); conditions: primary human lung fibroblasts
Outline: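 Primary human lung fibroblasts, MyoF multiplex system; chemical exposure 24 h; TIMP-1 by ELISA; positive fitting direction vs DMSO control.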

[2] = read-out: Matrix Metallopeptidase 1 (MMP1), MMP1 (gene 4312); assay: BSK_BF4T_MMP1: BioMAP Diversity Plus: BF4T Assay for Matrix Metallopeptidase 1 (MMP1) Biomarker Activity (AID 2284270); conditions: primary human bronchial epithelial cells with fibroblasts
Outline: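 Co-culture of human bronchial epithelial cells and dermal fibroblasts; MMP-1 levels measured by ELISA 24 hours after chemical dosing, relative to DMSO. Cytotoxicity checked in parallel cultures by SRB total-protein staining.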

[3] = read-out: Matrix Metallopeptidase 3 (MMP3), MMP3 (gene 4314); assay: BSK_BF4T_MMP3: BioMAP Diversity Plus: BF4T Assay for Matrix Metallopeptidase 3 (MMP3) Biomarker Activity (AID 2284271); conditions: primary human bronchial epithelial cells with fibroblasts
Outline: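 Co-culture of human bronchial epithelial cells and dermal fibroblasts dosed 24 h; MMP-3 measured by ELISA, positive-direction fit versus DMSO. Cytotoxicity tracked by SRB total-protein staining (560 nm) in parallel cultures.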

[4] = read-out: Tissue plasminogen activator (tPA), PLAT (gene 5327); assay: BSK_BF4T_tPA: BioMAP Diversity Plus: BF4T Assay for Tissue plasminogen activator (tPA) Biomarker Activity (AID 2284272); conditions: primary human bronchial epithelial cells with fibroblasts
Outline: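 tPA level quantified by ELISA at 24 h post-treatment in bronchial epithelial/dermal fibroblast co-cultures, gain of signal scored against DMSO baseline. Parallel cultures stained with 0.1% SRB (560 nm) to flag overt cytotoxicity.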

[5] = read-out: Plasminogen Activator Inhibitor-1 (PAI1), SERPINE1 (gene 5054); assay: BSK_BF4T_PAI1: BioMAP Diversity Plus: BF4T Assay for Plasminogen Activator Inhibitor-1 (PAI1) Biomarker Activity (AID 2284273); conditions: primary human bronchial epithelial cells with fibroblasts
Outline: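 Co-culture of human bronchial epithelial cells and dermal fibroblasts exposed to compound for 24 h. PAI-1 measured by ELISA; activity fitted in positive direction versus DMSO. Parallel SRB staining assessed overt cytotoxicity.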

[6] = BSK_BF4T_SRB: Viability Assessment in the BioMAP Diversity Plus: BF4T Assay (AID 2284274); conditions: primary human bronchial epithelial cells with fibroblasts
Outline: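 Co-culture of human bronchial epithelial cells and dermal fibroblasts (BioMAP BF4T) exposed 24 h. Total protein by sulforhodamine B staining (0.1% SRB after 10% TCA fixation, 560 nm) in parallel cultures; fitted vs DMSO.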

[7] = read-out: urokinase Plasminogen Activator (uPA), PLAU (gene 5328); assay: BSK_BF4T_uPA: BioMAP Diversity Plus: BF4T Assay for urokinase Plasminogen Activator (uPA) Biomarker Activity (AID 2284275); conditions: primary human bronchial epithelial cells with fibroblasts
Outline: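 Co-culture of human bronchial epithelial cells and dermal fibroblasts; uPA quantified by ELISA 24 hours after dosing, fitted relative to DMSO. Parallel SRB total-protein staining assessed overt cytotoxicity.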

[8] = read-out: Matrix Metallopeptidase 9 (MMP9), MMP9 (gene 4318); assay: BSK_BF4T_MMP9: BioMAP Diversity Plus: BF4T Assay for Matrix Metallopeptidase 9 (MMP9) Biomarker Activity (AID 2284276); conditions: primary human bronchial epithelial cells with fibroblasts
Outline: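 Co-culture of human bronchial epithelial cells and dermal fibroblasts dosed for 24 h; MMP-9 quantified by ELISA and fitted upward versus DMSO. Cytotoxicity monitored in parallel cultures by SRB total-protein staining at the biomarker time point.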

[9] = read-out: Interleukin-8 (IL8), CXCL8 (gene 3576); assay: BSK_IMphg_IL8: BioMAP Diversity Plus: IMphg Assay for Interleukin-8 (IL8) Biomarker Activity (AID 2284277); conditions: primary human endothelial cells with macrophages
Outline: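 Co-culture of human venular endothelial cells and macrophages exposed to chemicals for 24 h; IL-8 quantified by ELISA and compared against the DMSO baseline, with SRB total-protein staining in parallel cultures for cytotoxicity.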

[10] = read-out: Intercellular Adhesion Molecule 1 (ICAM1), ICAM1 (gene 3383); assay: BSK_BE3C_ICAM1: BioMAP Diversity Plus: BE3C Assay for Intercellular Adhesion Molecule 1 (ICAM1) Biomarker Activity (AID 2284278); conditions: primary human bronchial epithelial cells;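 also: cell-surface ICAM-1 protein level quantified by ELISA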
Outline: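 Primary human bronchial epithelial cells were exposed to compound for 24 h, after which cell-surface ICAM-1 was quantified by ELISA. Activity was fitted in the gain-of-signal direction against DMSO as negative control and baseline.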

[11] = read-out: Interleukin-8 (IL8), CXCL8 (gene 3576); assay: BSK_BE3C_IL8: BioMAP Diversity Plus: BE3C Assay for Interleukin-8 (IL8) Biomarker Activity (AID 2284280); conditions: primary human bronchial epithelial cells
Outline: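 IL-8 signal gain, normalised to DMSO vehicle, was scored after a 24 h chemical exposure of primary human bronchial epithelial cells, with detection by ELISA.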

[12] = read-out: Epidermal growth factor receptor (EGFR), EGFR (gene 1956); assay: BSK_BE3C_EGFR: BioMAP Diversity Plus: BE3C Assay for Epidermal growth factor receptor (EGFR) Biomarker Activity (AID 2284281); conditions: primary human bronchial epithelial cells
Outline: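 Compound is added to human bronchial epithelial cells, cells incubate 24 h, then EGFR is detected by ELISA. Values reflect positive-direction fitting relative to DMSO.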

[13] = read-out: Matrix Metallopeptidase 9 (MMP9), MMP9 (gene 4318); assay: BSK_BE3C_MMP9: BioMAP Diversity Plus: BE3C Assay for Matrix Metallopeptidase 9 (MMP9) Biomarker Activity (AID 2284283); conditions: primary human bronchial epithelial cells
Outline: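 Human primary bronchial epithelial cells exposed 24 h to compound. MMP9 quantified by ELISA. SRB total-protein staining of parallel cultures assesses cytotoxicity. Positive-direction fit relative to DMSO.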

[14] = read-out: Plasminogen activator inhibitor-1 (PAI1), SERPINE1 (gene 5054); assay: BSK_CASM3C_PAI1: BioMAP Diversity Plus: CASM3C Assay for Plasminogen activator inhibitor-1 (PAI1) Biomarker Activity (AID 2284284); conditions: primary human coronary artery smooth muscle cells;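 also: PAI-1 protein level measured by ELISA 24 h after dosing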
[15] = read-out: Monocyte Chemoattractant Protein-1 (MCP1), CCL2 (gene 6347); assay: BSK_hDFCGF_MCP1: BioMAP Diversity Plus: hDFCGF Assay for Monocyte Chemoattractant Protein-1 (MCP1) Biomarker Activity (AID 2284285); conditions: primary human foreskin fibroblasts
Outline: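 Human foreskin fibroblasts (hDFCGF system) were exposed to compound and secreted MCP-1 was measured by ELISA after 24 hours. Activity was fitted relative to DMSO. Cytotoxicity was checked by SRB total-protein staining in parallel cultures.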

[16] = read-out: Vascular cell adhesion molecule 1 (VCAM1), VCAM1 (gene 7412); assay: BSK_IMphg_VCAM1: BioMAP Diversity Plus: IMphg Assay for Vascular cell adhesion molecule 1 (VCAM1) Biomarker Activity (AID 2284286); conditions: primary human endothelial cells with macrophages
Outline: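 Human venular endothelial cells co-cultured with macrophages; VCAM-1 quantified by ELISA 24 h after dosing, fitted in the positive direction against DMSO. Cytotoxicity was checked in parallel cultures by SRB total-protein staining (0.1% SRB after 10% TCA fixation, 560 nm).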

[17] = read-out: Intercellular Adhesion Molecule 1 (ICAM1), ICAM1 (gene 3383); assay: BSK_hDFCGF_ICAM1: BioMAP Diversity Plus: hDFCGF Assay for Intercellular Adhesion Molecule 1 (ICAM1) Biomarker Activity (AID 2284287); conditions: primary human foreskin fibroblasts
Outline: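 Primary human foreskin fibroblasts (hDFCGF system) dosed with chemical; ICAM-1 quantified by ELISA at 24 h relative to DMSO. Parallel SRB total-protein staining to assess overt cytotoxicity.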

[18] = read-out: CD40, CD40 (gene 958); assay: BSK_IMphg_CD40: BioMAP Diversity Plus: IMphg Assay for CD40 Biomarker Activity (AID 2284288); conditions: primary human endothelial cells with macrophages
Outline: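 Venular endothelial cells co-cultured with macrophages (human primary), CD40 measured by ELISA 24 h after dosing. Positive-direction fit vs DMSO baseline; cytotoxicity tracked by SRB total-protein staining in parallel cultures.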

Measured: AC50

FC(F)(F)C(F)(F)C(F)(F)C(F)(F)C(F)(F)C(F)(F)CC[Si](Cl)(Cl)Cl
active: [3] 211 nM | [15] 39.3 nM
inactive: [1] | [2] | [3] | [4] | [5] | [6] | [7] | [8] | [9] | [10] | [11] | [12] | [13] | [14] | [15] | [16] | [17]

CCOC(C=C(C)CCC=C(C)C)OCC
active: [1] 3970 nM

OCCCCC(F)(F)C(F)(F)C(F)(F)C(F)(F)F
inactive: [1] | [2] | [3] | [4] | [5] | [6] | [7] | [8] | [9] | [10] | [11] | [12] | [13] | [14] | [15] | [16] | [17]

C=C(C)C(=O)OCC(F)(F)C(F)(F)C(F)(F)C(F)F
inactive: [1] | [2] | [3] | [4] | [5] | [6] | [7] | [8] | [9] | [10] | [11] | [12] | [13] | [14] | [15] | [16] | [17] | [18]
